The test system of one assay is HaCat. As to the kind of experiment: Cytotoxic Profiling of Annotated Libraries Using Quantitative High-Throughput Screening (AID 1296008). For max response: % is set by controls: 0 for no effect and ±100 for the full control effect. The note with it: Five cell lines viability, CellTiter-Glo ATP luminescence, 48-72 h; max response: stronger effect = lower value. The gist of the method:
(§1)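 Cytotoxicity was measured as CellTiter-Glo ATP luminescence, read after 10 min at room temperature. Compound treatment of the cells lasted 48 or 72 hr at 37 degrees Celsius in a qHTS format.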

The subject of another assay is KB-3-1. Described as above. The note with it: Five cell lines viability, CellTiter-Glo ATP luminescence, 48-72 h; max response: stronger effect = lower value. The gist of the method:
as §1
For orientation: Cellular ATP, detected with luciferase, serves as a proxy for viable cell number.

The next assay deals with PC49. As to the kind of experiment: qHTS profiling for inhibitors of Plasmodium falciparum proliferation (AID 504749). The note with it: P. falciparum in erythrocytes, SYBR Green DNA, 72 h; series mostly up to 28.7 µM. The gist of the method: (§2)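 Three-day growth assay of blood-stage parasites in erythrocytes (0.3% parasitemia, 2.5% hematocrit) at 37 C, 5% CO2, quantified by SYBR Green DNA staining after overnight detergent lysis.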
(In general: qHTS replaces the single test concentration by a dilution series.)

The subject of a further assay is SC27B. The description is as above. The note with it: P. falciparum in erythrocytes, SYBR Green DNA, 72 h; series mostly up to 28.7 µM. The gist of the method:
as §2

The subject of another assay is TAB109. The description is as above. The note with it: P. falciparum in erythrocytes, SYBR Green DNA, 72 h; series mostly up to 28.7 µM. The gist of the method:
as §2

For a further assay, the system named is TAB113. The assay is described as above. The note with it: P. falciparum in erythrocytes, SYBR Green DNA, 72 h; series mostly up to 28.7 µM. The gist of the method:
as §2

The test system of the next assay is TAB165. The assay is described as above. The note with it: P. falciparum in erythrocytes, SYBR Green DNA, 72 h; series mostly up to 28.7 µM. The gist of the method:
as §2

In the next assay the test system is W2. The assay is described as above. The note with it: P. falciparum in erythrocytes, SYBR Green DNA, 72 h; series mostly up to 28.7 µM. The gist of the method: as §2

SMILES strings stand for the structures. Where “and” joins values, the source holds several entries; their conditions need not be identical. Equal entries are not always repeated. Records with an inconclusive call do not appear. Values without a mark were called inactive. Calls of active or inactive are those of the source. Calls come from the whole dose curve; as a rule, active = well fitted inhibition curve with a large enough effect; inconclusive = small, poorly fitted or top-dose-only effect; inactive = flat fitted curve, though single readings scatter.
Note: nearly all actives have a fitted effect of over 60% in size.
Potency is the fitted concentration of half-maximal effect.

`CN(C)c1ccc(N=NS(=O)(=O)O)cc1`: the figures for the max response in the assay on HaCat and in the assay with KB-3-1 were -1.75% and -10.4%, respectively.
On to `C[N+](C)(C)CCOP(=O)(O)OP(=O)([O-])OC[C@H]1O[C@@H](n2ccc(N)nc2=O)[C@H](O)[C@@H]1O`, for which, in the assay with KB-3-1, the max response is 10.6% and -5.11%.
For `C#C[C@]1(O)CC[C@H]2[C@@H]3CCc4cc(O)ccc4[C@H]3CC[C@@]21C`, the Potency result in the assay with PC49, in the assay on SC27B, in the assay with TAB109, in the assay on TAB113, with TAB165 and in the assay on W2 was “inactive” throughout. Further, the Potency with HaCat is 4.73 µM (active).
In the case of `NS(=O)(=O)c1ccc(-n2nc(C(F)(F)F)cc2-c2ccc(Cl)cc2)cc1`, the result in the assay with HaCat was inactive. Also, the max response in the assay on KB-3-1 was -3.63%.
In the case of `C=CC(N)CCC(=O)O` (stereo not given), the Potency result in the assay on PC49, in the assay on SC27B, with TAB109, in the assay with TAB113, with TAB165 and with W2 was “inactive” each time. Also, in the assay with KB-3-1, the max response is 3.37%.
For the compound `CC(=O)[C@]1(O)Cc2c(O)c3c(c(O)c2[C@@H](O[C@H]2C[C@H](N)[C@H](O)[C@H](C)O2)C1)C(=O)c1c(O)cccc1C3=O`, the Potency in the assay with PC49 was 8.91 µM (active); with SC27B, 12.6 µM (active); in the assay on TAB109, 7.08 µM (active); in the assay with TAB113, 7.08 µM (active); in the assay with TAB165 it was 5.01 µM (active); with W2, 4.26 µM (active). Besides, the Potency in the assay with KB-3-1 is 4.61 µM (active) and 5.17 µM (active).
In the case of `O=C(O)c1cc(O)c(O)c(O)c1`, the Potency entry in the assay on PC49, with SC27B and with TAB109 was “inactive” in each case. Moreover, in the assay with W2, the Potency is 5.36 µM (active).
For the compound `CC1(C)C[C@@H]1C(=O)N/C(=C\CCCCSC[C@H](N)C(=O)O)C(=O)O`, the Potency entry in the assay on PC49, in the assay with SC27B, with TAB109, in the assay with TAB113, in the assay on TAB165 and in the assay with W2 was “inactive” in each case.
Consider `CCCCCC[C@@H](O)C/C=C\CCCCCCCC(=O)O`, for which the Potency entry with PC49, in the assay with SC27B, in the assay with TAB109, in the assay with TAB113, with TAB165 and in the assay with W2 was “inactive” each time. The max response in the assay on KB-3-1 was -2.77% and 6.21% and -9.38%.
Regarding `COc1cc(/C=C/C(=O)CC(=O)/C=C/c2ccc(O)c(OC)c2)ccc1O`, the Potency result with PC49 was “inactive”. Besides, in the assay on W2, the Potency is 6.75 µM (active).

Source of the values: PubChem BioAssay (NCATS).
